The nature of experiment [1]: NCI Yeast Anticancer Drug Screen. Data for the rad50 strain (AID 155).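 Note: 0% = growth of vehicle-only cultures of the same strain.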 To be noted: S. cerevisiae rad50 strain growth inhibition, hits give high values. In outline:
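Compounds were tested on a yeast strain with an engineered DNA damage repair alteration; the reported value is growth inhibition normalised to vehicle treatment.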

Experiment [2] in a line: NCI Yeast Anticancer Drug Screen. Data for the mec2-1 strain (AID 157). To be noted: S. cerevisiae mec2-1 strain, hits give high values. In outline: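 Strain: mec2-1 (DNA repair/cell cycle alteration). Compound exposure, then growth measured; inhibition expressed relative to vehicle.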
The nature of experiment [3]: NCI Yeast Anticancer Drug Screen. Data for the sgs1 mgt1 strain (AID 161).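 Note: 0% = growth of cultures given vehicle only.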 To be noted: S. cerevisiae sgs1 mgt1 strain, hits give high values. The essentials: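 Mutant yeast exposed to compound; growth scored against vehicle-only wells.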
A short description of experiment [4]: NCI Yeast Anticancer Drug Screen. Data for the cln2 rad14 strain (AID 165).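 Note: 0% = growth equal to vehicle treated cultures.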 To be noted: S. cerevisiae cln2 rad14 strain, hits give high values. The essentials:
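Compounds are applied to the cln2 rad14 yeast strain, and growth is then compared with that of vehicle-treated cultures to give inhibition.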

The nature of experiment [5]: NCI Yeast Anticancer Drug Screen. Data for the bub3 strain (AID 167). The conditions noted are these: S. cerevisiae bub3 mutant strain, hits give high values. In outline: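 Growth of a checkpoint-deficient yeast mutant is measured after compound exposure. Values represent inhibition relative to vehicle.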
The nature of experiment [6]: NCI Yeast Anticancer Drug Screen. Data for the mlh1 rad18 strain (AID 175). To be noted: S. cerevisiae mlh1 rad18 strain growth inhibition, hits give high values. In outline:
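Read-out is yeast growth inhibition, calculated against vehicle-only controls. The compound was applied to a strain engineered with DNA damage repair alterations.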

[7] abbreviates: at 5.0 µM (retest, dose inferred, filed as 0.5).
[8] abbreviates: at 50.0 µM (retest, dose inferred, filed as 5.0).

About 79,000 compounds went through this panel and 15% of them were active in at least one assay; those are over-represented in the sample as a whole. Unmarked numbers belong to inactive results. Activity calls are given as the source filed them. Cut-off read from the data, not from the text of the source: active = growth inhibition above about 70%; inactive = the rest.

As to `CCCCCCCCCCCC1=NCC(C)N1` (configuration not stated), the growth inhibition in experiment [1] (setting [7]) is -39%; in experiment [1] (setting [8]), 26%; in experiment [1] (at 50.0 µM), 71.9% (active); in experiment [2] (setting [7]) it was 2%; in experiment [2] (setting [8]), 27%; in experiment [2] (at 50.0 µM) it was -2.95%. Moreover, the growth inhibition in experiment [3] (setting [7]) was -3%; in experiment [3] (setting [8]) it was 1%; in experiment [3] (at 50.0 µM) it was 28.6%; in experiment [4] (setting [7]), -46%; in experiment [4] (setting [8]) it was -5%; in experiment [4] (at 50.0 µM), 44.4%. Also, the growth inhibition in experiment [5] (setting [7]) is 0%; in experiment [5] (setting [8]), 36%; in experiment [5] (at 50.0 µM), 45%; in experiment [6] (setting [7]), -29%; in experiment [6] (setting [8]), 15%; in experiment [6] (at 50.0 µM) it was 46%.
As to `CCCCCCCCCCCCCCNCCC(=O)O`, the growth inhibition in experiment [1] (setting [7]) is -8%; in experiment [1] (setting [8]), 99% (active); in experiment [1] (at 50.0 µM) it was 99.1% (active); in experiment [2] (setting [7]) it was 23%; in experiment [2] (setting [8]) it was 100% (active); in experiment [2] (at 50.0 µM), 99.5% (active). The growth inhibition in experiment [3] (setting [7]) was 2%; in experiment [3] (setting [8]), 98% (active); in experiment [3] (at 50.0 µM) it was 99.1% (active); in experiment [4] (setting [7]), -8%; in experiment [4] (setting [8]) it was 99% (active); in experiment [4] (at 50.0 µM) it was 99.2% (active). Moreover, the growth inhibition in experiment [5] (setting [7]) was -6%; in experiment [5] (setting [8]) it was 99% (active); in experiment [5] (at 50.0 µM), 99.3% (active); in experiment [6] (setting [7]), -13%; in experiment [6] (setting [8]), 99% (active); in experiment [6] (at 50.0 µM), 99.3% (active).
With `O=C(CCl)Oc1ccc(Sc2ccc(OC(=O)CCl)cc2)cc1`, the growth inhibition in experiment [1] (setting [7]) is 6%; in experiment [1] (setting [8]), 97% (active); in experiment [1] (at 50.0 µM), 98.7% (active); in experiment [2] (setting [7]), 12%; in experiment [2] (setting [8]), 98% (active); in experiment [2] (at 50.0 µM), 98.3% (active). The growth inhibition is 10% in experiment [3] (setting [7]); 97% (active) in experiment [3] (setting [8]); 98.8% (active) in experiment [3] (at 50.0 µM); 13% in experiment [4] (setting [7]); 94% (active) in experiment [4] (setting [8]); 96.3% (active) in experiment [4] (at 50.0 µM). Further, the growth inhibition was 1% in experiment [5] (setting [7]); 99% (active) in experiment [5] (setting [8]); 99.4% (active) in experiment [5] (at 50.0 µM); 7% in experiment [6] (setting [7]); 99% (active) in experiment [6] (setting [8]); 97.9% (active) in experiment [6] (at 50.0 µM).
With `CCOC(CN(C)C(=O)Nc1ccc(Cl)c(Cl)c1)OCC`, the growth inhibition in experiment [1] (setting [7]) is -31%; in experiment [1] (setting [8]), 52%; in experiment [1] (at 50.0 µM), 63.7%; in experiment [2] (setting [7]) it was 2%; in experiment [2] (setting [8]), 61%; in experiment [2] (at 50.0 µM), 32.7%. The growth inhibition in experiment [3] (setting [7]) was -15%; in experiment [3] (setting [8]), 56%; in experiment [3] (at 50.0 µM), 58.6%; in experiment [4] (setting [7]), -17%; in experiment [4] (setting [8]), 45%; in experiment [4] (at 50.0 µM), 67.8%. Moreover, the growth inhibition in experiment [5] (setting [7]) was -26%; in experiment [5] (setting [8]), 71% (active); in experiment [5] (at 50.0 µM), 54.9%; in experiment [6] (setting [7]) it was -25%; in experiment [6] (setting [8]), 84% (active); in experiment [6] (at 50.0 µM) it was 38.7%.
Consider `O=S(=O)(Sc1ccccc1)c1ccccc1`, for which the growth inhibition in experiment [1] (setting [7]) is 13%; in experiment [1] (setting [8]), 98% (active); in experiment [1] (at 50.0 µM) it was 79% (active); in experiment [2] (setting [7]) it was 11%; in experiment [2] (setting [8]), 99% (active); in experiment [2] (at 50.0 µM), 99.1% (active). Also, the growth inhibition in experiment [3] (setting [7]) was 16%; in experiment [3] (setting [8]) it was 99% (active); in experiment [3] (at 50.0 µM), 99.3% (active); in experiment [4] (setting [7]), 5%; in experiment [4] (setting [8]), 99% (active); in experiment [4] (at 50.0 µM), 97% (active). In addition, the growth inhibition is 16% in experiment [5] (setting [7]); 99% (active) in experiment [5] (setting [8]); 97.3% (active) in experiment [5] (at 50.0 µM); 20% in experiment [6] (setting [7]); 99% (active) in experiment [6] (setting [8]); 99% (active) in experiment [6] (at 50.0 µM).
As for `CCOC(=O)c1nnc2cc(-c3ccccc3)nn2c1-c1ccccc1`, the growth inhibition in experiment [1] (setting [7]) is 65%; in experiment [1] (setting [8]), 85% (active); in experiment [1] (at 50.0 µM) it was 51.1%; in experiment [2] (setting [7]), 35%; in experiment [2] (setting [8]) it was 66%; in experiment [2] (at 50.0 µM) it was 21.8%. Further, the growth inhibition in experiment [3] (setting [7]) is 48%; in experiment [3] (setting [8]), 80% (active); in experiment [3] (at 50.0 µM), 75.2% (active); in experiment [4] (setting [7]) it was 25%; in experiment [4] (setting [8]), 38%; in experiment [4] (at 50.0 µM) it was 41.4%. For the same molecule, the growth inhibition in experiment [5] (setting [7]) is 45%; in experiment [5] (setting [8]), 70% (active); in experiment [5] (at 50.0 µM), 65.9%; in experiment [6] (setting [7]) it was 61%; in experiment [6] (setting [8]), 90% (active); in experiment [6] (at 50.0 µM) it was 38.6%.
Turning to `CCSC(=S)NC(=O)c1ccccc1`, the growth inhibition is -6% in experiment [1] (setting [7]); 27% in experiment [1] (setting [8]); 60.2% in experiment [1] (at 50.0 µM); 1% in experiment [2] (setting [7]); 20% in experiment [2] (setting [8]); 21.4% in experiment [2] (at 50.0 µM). Moreover, the growth inhibition in experiment [3] (setting [7]) was -2%; in experiment [3] (setting [8]) it was 30%; in experiment [3] (at 50.0 µM), 76.5% (active); in experiment [4] (setting [7]) it was -12%; in experiment [4] (setting [8]) it was 28%; in experiment [4] (at 50.0 µM), 38.1%. Moreover, the growth inhibition in experiment [5] (setting [7]) was -7%; in experiment [5] (setting [8]), 44%; in experiment [5] (at 50.0 µM) it was 17.2%; in experiment [6] (setting [7]), -3%; in experiment [6] (setting [8]), 32%; in experiment [6] (at 50.0 µM) it was 36.9%.
Turning to `CN(C)CCNc1ccc2nnn3c4ccc(O)cc4c(=O)c1c23`, the growth inhibition was 32% in experiment [1] (setting [7]); 51% in experiment [1] (setting [8]); 12.1% in experiment [1] (at 50.0 µM); -3% in experiment [2] (setting [7]); -4% in experiment [2] (setting [8]); -3.1% in experiment [2] (at 50.0 µM). Moreover, the growth inhibition in experiment [3] (setting [7]) was 12%; in experiment [3] (setting [8]), 23%; in experiment [3] (at 50.0 µM), -6.05%; in experiment [4] (setting [7]), 19%; in experiment [4] (setting [8]), 32%; in experiment [4] (at 50.0 µM) it was 25.4%. For the same molecule, the growth inhibition was 18% in experiment [5] (setting [7]); 32% in experiment [5] (setting [8]); -0.1% in experiment [5] (at 50.0 µM); 27% in experiment [6] (setting [7]); 15% in experiment [6] (setting [8]); 33.8% in experiment [6] (at 50.0 µM).
Turning to `CCCCNCCC1(c2ccccc2)C(=O)Oc2ccccc21` (configuration not stated), the growth inhibition in experiment [1] (setting [7]) is -5%; in experiment [1] (setting [8]) it was 14%; in experiment [1] (at 50.0 µM), 63.2%; in experiment [2] (setting [7]), -4%; in experiment [2] (setting [8]), 18%; in experiment [2] (at 50.0 µM) it was 57.5%. Moreover, the growth inhibition in experiment [3] (setting [7]) was -5%; in experiment [3] (setting [8]), 35%; in experiment [3] (at 50.0 µM) it was 59.9%; in experiment [4] (setting [7]), 0%; in experiment [4] (setting [8]), -17%; in experiment [4] (at 50.0 µM) it was 46.2%. Moreover, the growth inhibition in experiment [5] (setting [7]) was -5%; in experiment [5] (setting [8]), -12%; in experiment [5] (at 50.0 µM), -9.45%; in experiment [6] (setting [7]), -7%; in experiment [6] (setting [8]) it was 10%; in experiment [6] (at 50.0 µM), 53%.

The values above are taken from PubChem BioAssay (NCI).
